The panel holds about 79,000 compounds, 15% with a hit somewhere; the sample as a whole holds those more often. Calls of active or inactive are those of the source. Cut-off read from the data, not from the text of the source: active = growth inhibition above about 70%; inactive = the rest.
How the values were obtained:
[1] = NCI Yeast Anticancer Drug Screen. Data for the rad50 strain (AID 155);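 note: 0% = growth of vehicle-only cultures of the same strain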; details: S. cerevisiae rad50 strain growth inhibition, active compounds read high
How it was run: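 Vehicle-treated cultures provide the reference for the growth inhibition reported for compound-exposed, repair-deficient yeast.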

[2] = NCI Yeast Anticancer Drug Screen. Data for the mec2-1 strain (AID 157); details: S. cerevisiae mec2-1 strain, active compounds read high
How it was run: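 Using mec2-1 yeast: add compound, measure growth, express inhibition versus vehicle-treated cultures.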

[3] = NCI Yeast Anticancer Drug Screen. Data for the sgs1 mgt1 strain (AID 161);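 note: 0% = growth of cultures given vehicle only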; details: S. cerevisiae sgs1 mgt1 strain, active compounds read high
How it was run: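 Growth of a repair-deficient yeast mutant was monitored after compound treatment and expressed as inhibition relative to vehicle-treated cultures.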

[4] = NCI Yeast Anticancer Drug Screen. Data for the cln2 rad14 strain (AID 165);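 note: 0% = growth equal to vehicle treated cultures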; details: S. cerevisiae cln2 rad14 strain, active compounds read high
How it was run: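 Yeast strain cln2 rad14, bearing defects in cell cycle control and DNA repair, serves as the test system; values reflect growth inhibition compared with vehicle.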

[5] = NCI Yeast Anticancer Drug Screen. Data for the bub3 strain (AID 167); details: S. cerevisiae bub3 mutant strain, active compounds read high
How it was run: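 Mutant yeast screening strain plus compound; vehicle-treated cultures serve as the 0% inhibition reference.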

[6] = NCI Yeast Anticancer Drug Screen. Data for the mlh1 rad18 strain (AID 175); details: S. cerevisiae mlh1 rad18 strain growth inhibition, active compounds read high
How it was run: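 Steps: expose repair-defective yeast to compound; measure growth; express inhibition against vehicle-treated controls.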

[7] = at 5.0 µM (retest, dose inferred, filed as 0.5)
[8] = at 50.0 µM (retest, dose inferred, filed as 5.0)

Measured: growth inhibition

O=C(Nc1cccc(Br)c1)Oc1ccc(Cl)c2cccnc12
inactive: [1]; [7] 38% | [2]; [7] 4% | [3]; [7] 7% | [4]; [7] 4% | [5]; [7] -7% | [6]; [7] 16%
active: [1]; [8] 98% | [1]; at 50.0 µM 89% | [2]; [8] 99% | [2]; at 50.0 µM 91.1% | [3]; [8] 99% | [3]; at 50.0 µM 91.7% | [4]; [8] 97% | [4]; at 50.0 µM 89% | [5]; [8] 98% | [5]; at 50.0 µM 89.9% | [6]; [8] 98% | [6]; at 50.0 µM 90.8%

C=C(c1ccccc1)[N+](=O)[O-]
active: [1]; [7] 94% | [1]; [8] 99% | [1]; at 50.0 µM 99.2% | [2]; [8] 99% | [2]; at 50.0 µM 99.4% | [3]; [8] 99% | [3]; at 50.0 µM 99.6% | [4]; [8] 99% | [4]; at 50.0 µM 99.1% | [5]; [8] 99% | [5]; at 50.0 µM 99.3% | [6]; [8] 100% | [6]; at 50.0 µM 99.2%
inactive: [2]; [7] 63% | [3]; [7] 59% | [4]; [7] 37% | [5]; [7] 67% | [6]; [7] 67%

O=C(C=P(c1ccccc1)(c1ccccc1)c1ccccc1)CC(=S)CC(=O)C=P(c1ccccc1)(c1ccccc1)c1ccccc1
inactive: [1]; [7] 31% | [2]; [7] 18% | [2]; [8] 69% | [3]; [7] 24% | [4]; [7] -3% | [4]; [8] 61% | [5]; [7] 9% | [6]; [7] 8%
active: [1]; [8] 71% | [1]; at 50.0 µM 97.3% | [2]; at 50.0 µM 97.8% | [3]; [8] 85% | [3]; at 50.0 µM 97.8% | [4]; at 50.0 µM 96.2% | [5]; [8] 88% | [5]; at 50.0 µM 95.9% | [6]; [8] 77% | [6]; at 50.0 µM 95.2%

Nc1ccc(Sc2c3ccccc3nc3ccccc23)cc1
active: [1]; at 50.0 µM 80.8% | [3]; [8] 98% | [3]; at 50.0 µM 87.2% | [4]; [8] 96% | [4]; at 50.0 µM 71.8% | [5]; [8] 98% | [5]; at 50.0 µM 85%
inactive: [1]; [7] 19% | [1]; [8] 59% | [2]; [7] 16% | [2]; [8] 34% | [2]; at 50.0 µM 63.3% | [3]; [7] 22% | [4]; [7] 19% | [5]; [7] 24% | [6]; [7] 18% | [6]; [8] 48% | [6]; at 50.0 µM 60.1%

Nc1ccc(C2CCC[C@H]2c2ccc(N)cc2)cc1 (some centres undefined)
inactive: [1]; [7] 0% | [1]; at 50.0 µM 48.8% | [2]; [7] 15% | [2]; at 50.0 µM 46.8% | [3]; [7] 14% | [3]; at 50.0 µM 53.2% | [4]; [7] 1% | [4]; [8] 66% | [4]; at 50.0 µM 39.6% | [5]; [7] -3% | [5]; at 50.0 µM 58.6% | [6]; [7] 21% | [6]; at 50.0 µM 49.1%
active: [1]; [8] 93% | [2]; [8] 87% | [3]; [8] 90% | [5]; [8] 81% | [6]; [8] 95%

Cc1occc1C(=S)Nc1ccc(Cl)c(C(=O)OCC(C)C)c1
active: [3]; [8] 71% | [4]; [8] 71% | [5]; [8] 78% | [6]; [8] 73%
inactive: [1]; [7] 28% | [1]; [8] 59% | [1]; at 50.0 µM 61.3% | [2]; [7] 19% | [2]; [8] 45% | [2]; at 50.0 µM 55.1% | [3]; [7] 34% | [3]; at 50.0 µM 58.8% | [4]; [7] 25% | [4]; at 50.0 µM 57.6% | [5]; [7] 30% | [5]; at 50.0 µM 57.1% | [6]; [7] 33% | [6]; at 50.0 µM 41.3%

O/N=C(/C[n+]1csc2ccccc21)c1ccccc1
active: [1]; [8] 82% | [2]; at 50.0 µM 79.5% | [3]; [8] 87% | [3]; at 50.0 µM 73.7% | [5]; [8] 76% | [5]; at 50.0 µM 76.8% | [6]; [8] 88%
inactive: [1]; [7] -6% | [1]; at 50.0 µM 35.3% | [2]; [7] -8% | [2]; [8] 34% | [3]; [7] -9% | [4]; [7] -6% | [4]; [8] 32% | [4]; at 50.0 µM 37% | [5]; [7] 12% | [6]; [7] 1% | [6]; at 50.0 µM 48%

CN(C)CCNc1ccc(O)c2sc3ccccc3c(=O)c12
active: [1]; [8] 82% | [1]; at 50.0 µM 81.8% | [3]; [8] 70% | [6]; [8] 81%
inactive: [1]; [7] 0% | [2]; [7] -6% | [2]; [8] 56% | [2]; at 50.0 µM 42.8% | [3]; [7] -7% | [3]; at 50.0 µM 48.1% | [4]; [7] -7% | [4]; [8] 19% | [4]; at 50.0 µM 30.6% | [5]; [7] -9% | [5]; [8] 3% | [5]; at 50.0 µM 33.4% | [6]; [7] -5% | [6]; at 50.0 µM 51%

O=CNNC(=O)Nc1ccc(Cl)cc1
inactive: [1]; [7] 19% | [1]; [8] 25% | [1]; at 50.0 µM -1.5% | [2]; [7] 10% | [2]; [8] 14% | [2]; at 50.0 µM -3.75% | [3]; [7] 20% | [3]; [8] 11% | [3]; at 50.0 µM -8.8% | [4]; [7] 32% | [4]; [8] 19% | [4]; at 50.0 µM 22.1% | [5]; [7] 4% | [5]; [8] 0% | [5]; at 50.0 µM 14.6% | [6]; [7] 20% | [6]; [8] 21% | [6]; at 50.0 µM 7.2%

O=C1CCCc2cc3c(nc21)C(=O)CCC3
inactive: [1]; [7] -8% | [1]; [8] -3% | [1]; at 50.0 µM 14.7% | [2]; [7] -11% | [2]; [8] 0% | [2]; at 50.0 µM 12.6% | [3]; [7] 3% | [3]; [8] 0% | [3]; at 50.0 µM 13.1% | [4]; [7] -7% | [4]; [8] 2% | [4]; at 50.0 µM 47.7% | [5]; [7] -6% | [5]; [8] 1% | [5]; at 50.0 µM 0.6% | [6]; [7] 10% | [6]; [8] -9% | [6]; at 50.0 µM 2.5%

CCCCC(CCc1ccccc1)(C(=O)O)c1ccccc1 (centres undefined)
active: [1]; [7] 88% | [1]; [8] 99% | [1]; at 50.0 µM 99.4% | [2]; [7] 87% | [2]; [8] 99% | [2]; at 50.0 µM 99.5% | [3]; [8] 99% | [3]; at 50.0 µM 99.7% | [4]; [7] 88% | [4]; [8] 99% | [4]; at 50.0 µM 99% | [5]; [7] 72% | [5]; [8] 99% | [5]; at 50.0 µM 99.5% | [6]; [7] 92% | [6]; [8] 99% | [6]; at 50.0 µM 99.4%
inactive: [3]; [7] 68%

C[n+]1c(-c2cccc(OCCCCCCCCOc3cccc(-c4c5cc(N)ccc5c5ccc(N)cc5[n+]4C)c3)c2)c2cc(N)ccc2c2ccc(N)cc21
active: [1]; [7] 99% | [1]; [8] 97% | [1]; at 50.0 µM 85.3% | [2]; [7] 99% | [2]; [8] 99% | [2]; at 50.0 µM 88.2% | [3]; [7] 97% | [3]; [8] 98% | [3]; at 50.0 µM 89.8% | [4]; [7] 98% | [4]; [8] 97% | [4]; at 50.0 µM 89.8% | [5]; [7] 99% | [5]; [8] 98% | [5]; at 50.0 µM 88.5% | [6]; [7] 96% | [6]; [8] 97% | [6]; at 50.0 µM 89.3%

C1CCC(OC2CCCCO2)OC1 (centres undefined)
active: [1]; [8] 76% | [1]; at 50.0 µM 70.3% | [5]; [8] 71% | [5]; at 50.0 µM 77.3% | [6]; [8] 92%
inactive: [1]; [7] -2% | [2]; [7] -22% | [2]; [8] 36% | [2]; at 50.0 µM 21.2% | [3]; [7] -11% | [3]; [8] 56% | [3]; at 50.0 µM 62.1% | [4]; [7] -2% | [4]; [8] 66% | [4]; at 50.0 µM 65.2% | [5]; [7] -8% | [6]; [7] -9% | [6]; at 50.0 µM 66%

Reference: PubChem BioAssay (NCI)
